Bioassay records from PubChem.
The list is not random: actives were taken first. Their share in the collection is about 5.4%.
ALR H2O2 inh: inhibitors of human ALR sulfhydryl oxidase, primary screen, biochemical, H2O2 detection, HRP-luminol luminescence, single point | inhibition, % (no concentration beside the values) | hit rate 3.8% among 290,000 | AID 485317, 2010 | FAD-linked sulfhydryl oxidase ALR (Homo sapiens), P55789 | purified ALR, DTT oxidation;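 active = mean replicate inhibition above about 79%, with every replicate also reaching it, limit read from the data; inconclusive = only one of the two criteria met; inactive = mean below limit and not every replicate reaching it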
Target sequence (P55789 whole entry, looked up): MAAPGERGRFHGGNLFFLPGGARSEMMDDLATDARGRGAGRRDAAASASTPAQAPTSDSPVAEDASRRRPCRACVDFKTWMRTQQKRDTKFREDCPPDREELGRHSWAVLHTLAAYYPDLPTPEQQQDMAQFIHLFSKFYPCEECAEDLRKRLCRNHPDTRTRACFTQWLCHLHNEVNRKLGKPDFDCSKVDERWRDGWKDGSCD
Calb FLC: C. albicans growth inhibition with fluconazole, primary screen, CaCi-2 strain, Alamar Blue fluorescence; C. albicans CaCi-2 (fluconazole-resistant clinical isolate) + fluconazole, 48 h; growth inhibition, % (concentration not given with the values); hit rate 0.57% among 300,000; AID 1979, 2009;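 active = growth inhibition above about 58% in most replicates, limit read from the data, passing the limit was not always enough; inconclusive = exactly half the replicates above a set limit; inactive = most replicates below a set limit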;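 also: all wells also contain fluconazole at 8 µg/ml as a sub-toxic cotreatment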
PP1 counter: PP1-alpha phosphatase inhibitors, primary screen, counter-screen for PP5 inhibitor project, biochemical, fluorescence, OMFP substrate, single point; Serine/threonine-protein phosphatase PP1-alpha catalytic subunit (Homo sapiens), P62136; purified PP1alpha; inhibition, % at 6.7 µM; hit rate 0.9% among 320,000;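 active = inhibition above the mean inhibition of all tested compounds plus 3 SD, computed separately for each screening campaign, cut at about 15% in these data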
Target sequence (P62136 whole entry, looked up): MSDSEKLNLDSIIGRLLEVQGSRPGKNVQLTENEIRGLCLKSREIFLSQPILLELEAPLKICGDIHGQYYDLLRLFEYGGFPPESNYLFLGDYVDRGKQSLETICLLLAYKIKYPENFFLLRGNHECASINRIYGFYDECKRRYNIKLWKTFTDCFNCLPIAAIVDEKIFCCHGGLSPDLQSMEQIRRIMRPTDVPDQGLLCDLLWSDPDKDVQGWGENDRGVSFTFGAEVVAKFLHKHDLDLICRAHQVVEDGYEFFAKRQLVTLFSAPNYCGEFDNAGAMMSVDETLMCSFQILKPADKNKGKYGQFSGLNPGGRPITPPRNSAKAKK
CSC inhib: cancer stem cell viability inhibitors, primary screen, luminescence. inhibition, % at 7.5 µM. hit rate 1.1% among 300,000. cancer stem cell-like cells viability. AID 2717, 2010; in the data active = inhibition above about 75%; inconclusive = no clear call, values can overlap the other calls; tested in HMLE shEcad cells
PP5 primary: PP5 phosphatase inhibitors, primary screen, biochemical, fluorescence; hit rate 0.18% among 320,000; AID 1987, 2009; inhibition, % at 6.7 µM; purified PP5c, OMFP substrate fluorescence; Serine/threonine-protein phosphatase 5 (Homo sapiens), P53041;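 active = inhibition above the campaign's mean inhibition across all tested compounds plus 3 SD, cut at about 9.5% in these data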
Large screens that a line does not name were inactive.

CC(C)n1c(NCc2ccccc2O)nc2ccccc21	ALR H2O2 inh 98
COc1ccc(NC(=O)CSc2ccc(F)cc2)cc1S(=O)(=O)N1CCCCC1	none (no result: CSC inhib)
CN1CCc2c(sc(NC(=O)c3ccc4ccccc4c3)c2C(N)=O)C1	none (no result: Calb FLC)
COc1cc2ccccc2cc1C(=O)Nc1sc2c(c1C(N)=O)CCN(C(C)C)C2	CSC inhib 95
COc1ccc(C2CC(c3ccccc3O)=NN2c2ccccc2)cc1 (stereo not given)	none
COc1ccccc1CNC(=O)CSc1ccc(-c2cccc([N+](=O)[O-])c2)nn1	ALR H2O2 inh 84
Cc1ccc(NC(=O)N/C=C/c2ccco2)cc1C	ALR H2O2 inh 87
Cc1ccc2c(CN3CCN(S(=O)(=O)/C=C/c4ccccc4)CC3)cc(=O)oc2c1	none (no result: CSC inhib)
COc1cc(/C=C(\C#N)C(=O)N2CCc3ccccc32)ccc1O	ALR H2O2 inh 100
COc1ccc2nc(NC(=O)Nc3ccccc3OC)sc2c1	none
CC(=O)Oc1c(Cl)cc(Cl)cc1/C=C/c1ccc2ccccc2n1	CSC inhib 109
COCCNC(=O)CCc1c(C)nc2c(c(C)nn2-c2ccc(C)c(C)c2)c1C	none
CCOC(=O)c1ccc(N=Cc2nc(-c3ccccc3)oc2OC(C)=O)cc1	ALR H2O2 inh 94 (no result: CSC inhib)
Cc1noc(NS(=O)(=O)c2ccc(NC(=O)CSc3nc4ccccc4s3)cc2)c1C	ALR H2O2 inh 99
CCN(CC)c1ccc(-n2c(C)cc(C=O)c2C)cc1	ALR H2O2 inh 98.4 (no result: CSC inhib)
Cc1ccc(Sc2c([N+](=O)[O-])c(=O)n(C)c3ccccc23)cc1	CSC inhib 118.3 (no result: ALR H2O2 inh)
COc1ccc(OCC(=O)NCc2n[nH]c(=O)c3ccccc23)cc1	none (no result: CSC inhib)
FC(F)(F)c1ccccc1N/N=C/c1cccnc1	none
O=Nc1c(O)c2ccccc2c2ccccc12	Calb FLC 94, CSC inhib 122 (no result: ALR H2O2 inh)
Cc1ccc(N2CC(C(=O)OCC(=O)c3ccc([N+](=O)[O-])cc3)CC2=O)cc1 (stereo not given)	none (no result: ALR H2O2 inh, CSC inhib)
CCOc1ccc(CNc2ccc3c(c2)nc(C)n3C)cc1	ALR H2O2 inh 95.9 (no result: Calb FLC)
CCc1ccc(-c2nc(CS(=O)CC(=O)NC3CCCCCC3)c(C)o2)cc1 (stereo not given)	ALR H2O2 inh 99
COc1ccc2nc(Nc3ccc4c(c3)OCO4)sc2c1	none (no result: ALR H2O2 inh)
CCN1CCN(CCCNC(=O)C2CCN(c3nnc(-n4cccc4)s3)CC2)CC1	none
COc1ccc(-c2nc(CS(=O)CC(=O)NC3CCCCC3)c(C)o2)cc1 (stereo not given)	none
CCOC(=O)Cn1c(=N)n(CCOc2ccc3ccccc3c2)c2ccccc21	none
O=Cc1cn(-c2ccccc2)nc1-c1cc2c(ccc3ccccc32)oc1=O	none (no result: Calb FLC)
S=c1[nH]nc(COc2ccccc2)n1/N=C/c1ccc(Br)s1	ALR H2O2 inh 95
O=C(CSc1cccs1)Nc1cccc2ccccc12	none (no result: ALR H2O2 inh)
CS/C(=N\S(=O)(=O)c1ccccc1)c1ccccc1	none
CC(C)NC(=O)/C(C#N)=C/c1cccc(NC(=O)c2ccccc2Cl)c1	none
Cc1ccc(C2=NN(C(=O)CCl)C(c3cccs3)C2)o1 (stereo not given)	ALR H2O2 inh 97.6 (no result: CSC inhib)
COc1ccc(OC)c2sc(NC(=O)CCS(=O)(=O)c3ccccc3)nc12	CSC inhib 109 (no result: ALR H2O2 inh)
CCOC(=O)c1sc(=S)n(Cc2ccccc2)c1C	none (no result: ALR H2O2 inh)
O=S(=O)(NCc1ccncc1)c1ccc(S(=O)(=O)NCC2CCCO2)cc1 (stereo not given)	CSC inhib 140.1
N#Cc1c(SCC(=O)Nc2cccc(F)c2)sc2c(O)cc(=O)[nH]c12	ALR H2O2 inh 99
N/C(=C\C(=O)c1cc(Cl)ccc1O)C(Cl)(Cl)Cl	CSC inhib 85.5
CCCCCOc1ccc(OC(=O)c2ccncc2)cc1	CSC inhib 93.2
Cc1cccc(NNC(=O)C(=O)NNc2cccc(C)c2)c1	ALR H2O2 inh 98.3, Calb FLC 99.7, CSC inhib 92.8
COc1ccc(NC(=O)c2ccccc2)c([N+](=O)[O-])c1	none
CC(C)OC(=O)C1C(=O)CC(C)(O)C(C(=O)OC(C)C)C1c1ccccc1 (stereo not given)	none
CCc1ccc(CNc2ccc3c(c2)ncn3C(C)(C)C)cc1	none
O=C(CCl)N1N=C(c2ccco2)CC1c1cccs1 (stereo not given)	none
CCOc1ccccc1NC(=S)N1CCN(c2ccc(O)cc2)CC1	ALR H2O2 inh 99.0
Cc1ccc(OCC(=O)NNC(=S)NC(=O)c2ccc(Br)o2)c(C)c1	ALR H2O2 inh 98.3 (no result: PP1 counter, PP5 primary)
CCCOc1ccc(-c2nc[nH]c2[N+](=O)[O-])cc1	none
CCNC(=S)N1CCN(S(=O)(=O)c2ccc(C)cc2)CC1	none
COc1ccc(NC2CCCN(C(=O)c3cc4ncccn4n3)C2)cc1 (stereo not given)	ALR H2O2 inh 99.7
Cn1c(N)c(C(=O)Nc2ccc3ccccc3c2)sc1=S	none
Cc1ccc(NC(=O)CN2C(=O)NC(C)(c3ccccc3)C2=O)c(C)c1 (stereo not given)	none
C=CCn1sc(N)c(C(=O)OCC)c1=S	ALR H2O2 inh 99
Cc1cccc(NC(=O)CC(=O)Nc2cccc(C)c2)c1	none
Cc1cc(C)c(C(=O)Nc2ccc(S(=O)(=O)Nc3onc(C)c3C)cc2)c(C)c1	none (no result: ALR H2O2 inh, Calb FLC, CSC inhib)
COC(=O)c1c(N2C(=O)Nc3ccccc3N2O)sc2c1CCCC2	none
CCC(=O)N1CCc2cc(S(=O)(=O)CCC(=O)Nc3ccc(C)cn3)ccc21	ALR H2O2 inh 99
NC(=O)c1oc2ccccc2c1NC(=O)C1CCCCC1	ALR H2O2 inh 96
O=C(Nc1ccc(S(=O)(=O)N2CCOCC2)cc1)c1cc(-c2cc(Cl)ccc2O)n[nH]1	CSC inhib 94.0 (no result: ALR H2O2 inh)
CN(C)CCCNC(=O)/C=C/c1ccc2c(c1)OCO2	none
O=C(COC(=O)/C=C/c1ccco1)NCCc1ccccc1	none
COC(=O)c1cc(NC(=O)Nc2ccccc2)ccc1Cl	none
Cc1cccc(N2CCN(Cc3cc(=O)n4ccsc4n3)CC2)c1C	none
Cc1cc(=O)n(-c2ccc(O)cc2)[nH]1	ALR H2O2 inh 98.6
COc1ccc(C(=O)NNC(=S)NC(=O)c2ccc(Cl)cc2)cc1	Calb FLC 88
Nc1c(Cl)cc(-c2csc(N3CCCC3c3nc4cc(Cl)c(N5CCCCC5)cc4n3CCCO)n2)cc1Cl (stereo not given)	PP1 counter 17
CCOC(=O)/C(C#N)=C/c1cccc(C)c1	none (no result: PP1 counter, PP5 primary)
Cc1nnc(NC(=O)c2ccc3ccccc3n2)s1	none
